Reference: the supplement of paper PMC10369915

Target: SHP2 N-SH2 domain T42A
Assay: log2 enrichment relative to wild-type ITIM peptide; higher = stronger binding

Row | Binder | log2 enrichment
1 | VFSVDYGELFF [PD-1 ITIM pTyr223 peptide variant D227F] | -0.714
2 | VFSVDYWELDF [PD-1 ITIM pTyr223 peptide variant G224W] | -0.623
3 | VFSVDYGELVF [PD-1 ITIM pTyr223 peptide variant D227V] | -0.565
4 | VFSVDYGEYDF [PD-1 ITIM pTyr223 peptide variant L226Y] | -1.46
5 | VFSVDYGLLDF [PD-1 ITIM pTyr223 peptide variant E225L] | -0.496
6 | VFSLDYGELDF [PD-1 ITIM pTyr223 peptide variant V221L] | -0.962
7 | VFSVDYKELDF [PD-1 ITIM pTyr223 peptide variant G224K] | 2.48
8 | VFFVDYGELDF [PD-1 ITIM pTyr223 peptide variant S220F] | -0.202
9 | VFSVDYGELDW [PD-1 ITIM pTyr223 peptide variant F228W] | 0.678
10 | VFSVMYGELDF [PD-1 ITIM pTyr223 peptide variant D222M] | 0.307
11 | VFVVDYGELDF [PD-1 ITIM pTyr223 peptide variant S220V] | -0.0553
12 | VFSVDYGRLDF [PD-1 ITIM pTyr223 peptide variant E225R] | -0.382
13 | VFSRDYGELDF [PD-1 ITIM pTyr223 peptide variant V221R] | -1.04
14 | VFSVWYGELDF [PD-1 ITIM pTyr223 peptide variant D222W] | -0.569
15 | VFSVDYGFLDF [PD-1 ITIM pTyr223 peptide variant E225F] | -0.82
16 | VFSKDYGELDF [PD-1 ITIM pTyr223 peptide variant V221K] | -1
17 | VVSVDYGELDF [PD-1 ITIM pTyr223 peptide variant F219V] | -0.0583
18 | VFSVDYGELDV [PD-1 ITIM pTyr223 peptide variant F228V] | -1.42
19 | VFSVDYGELDR [PD-1 ITIM pTyr223 peptide variant F228R] | -1.52
20 | VFSVDYGELDL [PD-1 ITIM pTyr223 peptide variant F228L] | -1.19

Row | Binder | log2 enrichment
21 | VFSVDYGELDY [PD-1 ITIM pTyr223 peptide variant F228Y] | -1.37
22 | VFSVDYGEHDF [PD-1 ITIM pTyr223 peptide variant L226H] | -1.46
23 | VFWVDYGELDF [PD-1 ITIM pTyr223 peptide variant S220W] | -0.544
24 | VFSVFYGELDF [PD-1 ITIM pTyr223 peptide variant D222F] | -0.334
25 | VWSVDYGELDF [PD-1 ITIM pTyr223 peptide variant F219W] | -0.244
26 | VFSVDYMELDF [PD-1 ITIM pTyr223 peptide variant G224M] | -0.224
27 | VFSVDYYELDF [PD-1 ITIM pTyr223 peptide variant G224Y] | -0.792
28 | VFSVDYGHLDF [PD-1 ITIM pTyr223 peptide variant E225H] | -0.301
29 | VFSVDYGILDF [PD-1 ITIM pTyr223 peptide variant E225I] | -0.312
30 | VFSVDYGELHF [PD-1 ITIM pTyr223 peptide variant D227H] | -0.826
31 | VFSIDYGELDF [PD-1 ITIM pTyr223 peptide variant V221I] | -0.464
32 | KFSVDYGELDF [PD-1 ITIM pTyr223 peptide variant V218K] | 0.439
33 | MFSVDYGELDF [PD-1 ITIM pTyr223 peptide variant V218M] | 0.0157
34 | FFSVDYGELDF [PD-1 ITIM pTyr223 peptide variant V218F] | -0.37
35 | VFSVDYGELDH [PD-1 ITIM pTyr223 peptide variant F228H] | -1.32
36 | VFSVDYGKLDF [PD-1 ITIM pTyr223 peptide variant E225K] | 0.303
37 | VFSVDYGYLDF [PD-1 ITIM pTyr223 peptide variant E225Y] | -0.767
38 | VFSVDYGELDI [PD-1 ITIM pTyr223 peptide variant F228I] | -1.45
39 | VFSMDYGELDF [PD-1 ITIM pTyr223 peptide variant V221M] | -0.943
40 | VFSVDYLELDF [PD-1 ITIM pTyr223 peptide variant G224L] | -0.0968

Row | Binder | log2 enrichment
41 | VRSVDYGELDF [PD-1 ITIM pTyr223 peptide variant F219R] | 1.24
42 | VFSFDYGELDF [PD-1 ITIM pTyr223 peptide variant V221F] | -1.03
43 | VFSVDYGEIDF [PD-1 ITIM pTyr223 peptide variant L226I] | -0.691
44 | VFMVDYGELDF [PD-1 ITIM pTyr223 peptide variant S220M] | -0.0956
45 | VFSVRYGELDF [PD-1 ITIM pTyr223 peptide variant D222R] | 2.89
46 | VYSVDYGELDF [PD-1 ITIM pTyr223 peptide variant F219Y] | 0.45
47 | VFSVDYGEKDF [PD-1 ITIM pTyr223 peptide variant L226K] | -1.37
48 | VFSVDYGELLF [PD-1 ITIM pTyr223 peptide variant D227L] | -0.728
49 | VFSYDYGELDF [PD-1 ITIM pTyr223 peptide variant V221Y] | 0.57
50 | VFSVIYGELDF [PD-1 ITIM pTyr223 peptide variant D222I] | -0.259
51 | VFSVDYGELWF [PD-1 ITIM pTyr223 peptide variant D227W] | -0.71
52 | VFRVDYGELDF [PD-1 ITIM pTyr223 peptide variant S220R] | 1.22
53 | VFSVVYGELDF [PD-1 ITIM pTyr223 peptide variant D222V] | 0.135
54 | VFSVDYGELRF [PD-1 ITIM pTyr223 peptide variant D227R] | -0.941
55 | VFHVDYGELDF [PD-1 ITIM pTyr223 peptide variant S220H] | 0.0672
56 | VFSHDYGELDF [PD-1 ITIM pTyr223 peptide variant V221H] | -1.23
57 | IFSVDYGELDF [PD-1 ITIM pTyr223 peptide variant V218I] | -0.151
58 | YFSVDYGELDF [PD-1 ITIM pTyr223 peptide variant V218Y] | -0.0716
59 | VFSVHYGELDF [PD-1 ITIM pTyr223 peptide variant D222H] | 1.68
60 | VFSVYYGELDF [PD-1 ITIM pTyr223 peptide variant D222Y] | 0.0176
